Measured potencies and affinities stand elsewhere. Active and inactive are the calls of the source. Cut-off not given; nearly all actives show IC50 up to about 0.91 µM.
target: Calcium-dependent protein kinase 4 (Plasmodium falciparum (isolate 3D7)) (UniProt Q8IBS5); assay: PfCDPK4 kinase inhibitors, biochemical, TCAMS library (AID 1159588); details: recombinant PfCDPK4, Kinase-Glo ATP depletion luminescence
Sequence (Q8IBS5 whole entry, looked up): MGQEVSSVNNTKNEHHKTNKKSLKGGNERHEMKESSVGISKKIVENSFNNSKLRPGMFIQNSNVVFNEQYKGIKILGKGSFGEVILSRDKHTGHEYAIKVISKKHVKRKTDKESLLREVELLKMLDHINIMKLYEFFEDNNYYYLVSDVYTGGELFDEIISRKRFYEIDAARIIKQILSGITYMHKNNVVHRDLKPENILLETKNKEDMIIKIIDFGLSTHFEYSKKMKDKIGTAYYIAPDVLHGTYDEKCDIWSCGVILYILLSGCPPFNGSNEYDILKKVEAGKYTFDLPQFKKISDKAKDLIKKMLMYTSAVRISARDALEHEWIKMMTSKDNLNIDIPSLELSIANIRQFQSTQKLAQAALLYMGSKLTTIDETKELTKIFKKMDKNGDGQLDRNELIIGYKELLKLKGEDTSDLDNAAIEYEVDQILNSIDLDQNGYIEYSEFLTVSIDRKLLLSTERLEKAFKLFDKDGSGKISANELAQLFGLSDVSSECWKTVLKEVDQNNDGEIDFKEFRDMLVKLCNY

SMILES | outcome
Clc1ccc(-c2cc3c(NCc4ccncc4)nccc3s2)cc1 | inactive
CCN(CC)CCN(Cc1ccc(-c2ccc(C(F)(F)F)cc2)cc1)C(=O)Cn1c(SCc2ccc(F)cc2)cc(=O)c2ccccc21 | inactive
O=C(Nc1ccccc1)N(Cc1ccccc1-c1cccc(CNCCc2ccccc2)c1)C1CCN(Cc2ccccc2)CC1 | inactive
Cc1ccccc1N1CCN(c2ccc(C(=O)Nc3ccccc3)cc2)CC1 | inactive
CN1CCN(CCCN(Cc2cccc(-c3ccc(CNCc4ccc5c(c4)OCO5)cc3)c2)C(=O)CCC2CCCC2)CC1 | inactive
Fc1ccc2nc(-c3cccc(-c4ccc(CNCc5ccccc5)cc4)c3)[nH]c2c1 | inactive
COc1cc(Cl)c(C)cc1N(Cc1ccccc1-c1ccccc1)S(=O)(=O)c1ccc(C(F)(F)F)cc1 | inactive
COc1cc(NCC(C)CNCc2cn(Cc3ccccc3)c3ccccc23)nc2ccccc12 (stereo not given) | inactive
O=S(=O)(c1cccc(Br)c1)N1CCCCC(c2ccc(C(F)(F)F)cc2)=N1 | inactive
COCc1nc(N)nc(N)c1-c1ccc(Cl)c(Cl)c1 | inactive
O=C(NCCCCN1CCC(c2ccc3c(c2OCC2CC2)CCCC3)CC1)c1ccc(NC(=O)c2ccc(Cl)cc2)cc1 | inactive
Cc1ccc(-c2nnc3c4ccccc4c(C)nn23)cc1S(=O)(=O)N1CCN(CCO)CC1 | inactive
COc1ccc(Nc2nccc(N3CCC(NC(=O)Nc4cc(C)ccc4C)C3)n2)cc1 (stereo not given) | inactive
O=c1ccc2ncc(Cl)c3c2n1CC3CN1CCC(NCc2cc3c(cn2)OCCO3)CC1 (stereo not given) | inactive
CC(=O)c1sc(Cc2nc3ccccc3s2)nc1C | inactive

— PubChem BioAssay
